The target in one experiment is Albumin (Bos taurus) (UniProt P02769). Nature of the experiment: compounds binding labelled BSA control protein – biochemical, small-molecule microarray, Alexa647 label, 635/667 nm fluorescence, artefact control for SMM control protein annotation, profiling panel (AID 1118).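 Note: score merges 667 nm emission intensity and signal-to-noise per printed compound spot.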 The conditions noted are these: BSA-A647 binding, fluorescence 635 nm, higher = more signal.
Experiment [1] is described as follows: probe aXIP binding to arrayed compounds – biochemical, NeuroSMM set, 635/667 nm fluorescence, primary screen (AID 1119).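 Note: probe is the protein aXip251-270 applied at 1 µg/mL to compound-printed slides; binding of probe to printed compounds measured as 667 nm fluorescence plus signal to noise.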 Particulars: small-molecule microarray, higher = more signal, called active from +8 up or from −8 down.
Experiment [2] in a line: probe aNOTCH3 binding on compound microarray – biochemical, small-molecule microarray, 635/667 nm fluorescence, primary screen (AID 1120).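 Note: probe is a biotin-tagged antibody raised against NOTCH3 rather than NOTCH3 protein; score merges spot fluorescence near 667 nm with spot signal to noise.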 Particulars: higher = more signal.
Experiment [3] in a line: probe aNOTCH2 binding on compound microarray – biochemical, small-molecule microarray, 635/667 nm fluorescence, primary screen (AID 1121).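 Note: score merges feature fluorescence read at 667 nm with its signal to noise.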 Particulars: higher = more signal.
The target in experiment [4] is Carbonic anhydrase 2 (Homo sapiens) (UniProt P00918). Nature of the experiment: compounds binding carbonic anhydrase 2 – biochemical, small-molecule microarray, Alexa647-labelled CAII, profiling panel (AID 1122). The conditions noted are these: CAII-A647 binding fluorescence, higher = more signal.
The nature of experiment [5]: COS7 lysate on small-molecule microarray, probe aHis, 635 nm (AID 1123).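 Note: z-score combines 667nm fluorescence intensity with signal-to-noise per printed compound spot.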 Particulars: COS7 cell lysate, fluorescence, higher = more signal.
Experiment [6] in a line: probe aLAP1 signal on lysate-treated microarray – cell lysate, small-molecule microarray, COS7 lysate, primary screen (AID 1124).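 Note: lysate comes from COS7 cells expressing LAP1 and is applied at 0.3 µg/mL; score merges spot fluorescence near 667 nm with signal-to-noise over triplicate slides.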 Particulars: probe aLAP1, fluorescence, higher = more signal.
A further experiment deals with Sam68 (KHDRBS1). Nature of the experiment: compounds binding KHDRBS1 protein – biochemical, small-molecule microarray, 635 nm fluorescence, primary screen (AID 1125).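 Note: score merges 667 nm channel intensity with signal to noise over triplicate slides.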 Particulars: higher = more signal.
Experiment [7] concerns Chordin-like protein 2 (CHRDL2). Nature of the experiment: compounds binding chordin-like 2 – biochemical, small-molecule microarray, 635 nm fluorescence, primary screen (AID 1126).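 Note: printed compound slides probed with Chrdl2 protein at 4 µg/mL for 1 h at 4 C; score merges 667 nm emission intensity with signal to noise over three replicate slides.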 Particulars: fluorescence 635 nm, higher = more signal.
For experiment [8], the target named is Concanavalin-A (Canavalia ensiformis) (UniProt P02866). The experiment in a line: compounds binding concanavalin A lectin – biochemical, small-molecule microarray, Alexa647 label, 635 nm, artefact control for SMM control protein annotation, primary screen (AID 1127).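 Note: z combines 667 nm emission intensity with signal-to-noise across three replicate slides.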 Particulars: ConA-A647 binding fluorescence, higher = more signal.
Sequence of Concanavalin-A (Canavalia ensiformis) (P02866 whole entry, looked up): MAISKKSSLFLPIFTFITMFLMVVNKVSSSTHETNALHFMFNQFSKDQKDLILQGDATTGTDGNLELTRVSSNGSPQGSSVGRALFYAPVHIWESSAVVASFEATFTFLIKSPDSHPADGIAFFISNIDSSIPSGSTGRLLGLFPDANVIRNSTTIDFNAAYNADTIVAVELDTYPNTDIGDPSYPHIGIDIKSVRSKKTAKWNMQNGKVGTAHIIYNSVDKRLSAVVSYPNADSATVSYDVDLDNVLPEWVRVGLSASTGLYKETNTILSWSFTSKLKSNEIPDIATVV
Experiment [9] can be described thus: compounds binding Alexa647 anti-His antibody – biochemical, small-molecule microarray, 635 nm fluorescence, artefact control for SMM control protein annotation, primary screen (AID 1128).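 Note: score merges feature fluorescence with signal-to-noise for each printed compound spot.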 Particulars: higher = more signal.
In experiment [10] the test system is Human papillomavirus type 1a E7 protein (residues 1-88). The experiment in a line: HPV1a E7 small-molecule binders, primary screen, biochemical, small-molecule microarray, residues 1-88, 635 nm (AID 1129). The conditions noted are these: small-molecule microarray binding, fluorescence 635 nm; higher = more signal.
Experiment [11] deals with Focal adhesion kinase 1 (Homo sapiens) (UniProt Q05397). Nature of the experiment: PTK2 protein binding on printed compound slides – biochemical, small-molecule microarray, 635/667 nm fluorescence, BSA, DTT, primary screen (AID 1130).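 Note: composite of spot emission at 667 nm and signal to noise over triplicate slides.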 The conditions noted are these: 635 nm fluorescence, higher = more signal.
Sequence of Focal adhesion kinase 1 (Homo sapiens) (Q05397 whole entry, looked up): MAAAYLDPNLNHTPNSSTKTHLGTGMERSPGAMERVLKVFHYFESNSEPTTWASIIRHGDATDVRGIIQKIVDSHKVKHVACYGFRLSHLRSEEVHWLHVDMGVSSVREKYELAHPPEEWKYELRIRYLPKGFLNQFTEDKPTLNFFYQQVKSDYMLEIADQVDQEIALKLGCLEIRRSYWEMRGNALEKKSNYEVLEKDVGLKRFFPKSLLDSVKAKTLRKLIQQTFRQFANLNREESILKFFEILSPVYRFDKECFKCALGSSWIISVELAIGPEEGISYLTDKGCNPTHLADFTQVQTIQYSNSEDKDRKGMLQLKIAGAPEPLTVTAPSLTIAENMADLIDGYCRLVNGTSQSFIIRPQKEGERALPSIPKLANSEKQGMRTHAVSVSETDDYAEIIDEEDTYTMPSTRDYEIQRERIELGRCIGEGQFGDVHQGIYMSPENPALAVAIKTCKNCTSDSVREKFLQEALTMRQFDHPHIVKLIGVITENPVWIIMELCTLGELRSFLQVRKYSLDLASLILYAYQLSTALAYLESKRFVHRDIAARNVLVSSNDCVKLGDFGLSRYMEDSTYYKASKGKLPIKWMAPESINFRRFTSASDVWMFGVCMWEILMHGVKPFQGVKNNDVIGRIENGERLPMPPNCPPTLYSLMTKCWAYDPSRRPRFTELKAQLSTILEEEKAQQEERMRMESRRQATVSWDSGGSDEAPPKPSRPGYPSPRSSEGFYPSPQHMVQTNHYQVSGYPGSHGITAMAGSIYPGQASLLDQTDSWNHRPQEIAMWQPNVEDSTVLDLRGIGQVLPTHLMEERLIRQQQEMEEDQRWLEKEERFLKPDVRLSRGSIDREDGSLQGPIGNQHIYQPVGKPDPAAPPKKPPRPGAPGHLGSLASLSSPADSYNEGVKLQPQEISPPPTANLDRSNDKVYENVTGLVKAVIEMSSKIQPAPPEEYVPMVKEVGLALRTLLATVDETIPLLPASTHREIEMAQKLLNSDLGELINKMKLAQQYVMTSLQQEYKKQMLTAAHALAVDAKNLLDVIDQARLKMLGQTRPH
In experiment [12] the test system is Fibrinogen (Alexa647-labelled). The experiment in a line: Alexa647-fibrinogen binding to printed small molecules – biochemical, small-molecule microarray, 635/667 nm fluorescence, artefact control for SMM control-protein annotation, profiling panel (AID 1131).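 Note: z-score merges 667 nm fluorescence with per-spot signal-to-noise over triplicate slides.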 Particulars: fibrinogen-A647 binding fluorescence, higher = more signal.
The target in experiment [13] is Follistatin (Homo sapiens) (UniProt P19883). The experiment in a line: FST protein binding to printed compounds – biochemical, small-molecule microarray, 635/667 nm fluorescence, primary screen (AID 1132). The conditions noted are these: 635 nm fluorescence, higher = more signal.
Sequence of Follistatin (Homo sapiens) (P19883 whole entry, looked up): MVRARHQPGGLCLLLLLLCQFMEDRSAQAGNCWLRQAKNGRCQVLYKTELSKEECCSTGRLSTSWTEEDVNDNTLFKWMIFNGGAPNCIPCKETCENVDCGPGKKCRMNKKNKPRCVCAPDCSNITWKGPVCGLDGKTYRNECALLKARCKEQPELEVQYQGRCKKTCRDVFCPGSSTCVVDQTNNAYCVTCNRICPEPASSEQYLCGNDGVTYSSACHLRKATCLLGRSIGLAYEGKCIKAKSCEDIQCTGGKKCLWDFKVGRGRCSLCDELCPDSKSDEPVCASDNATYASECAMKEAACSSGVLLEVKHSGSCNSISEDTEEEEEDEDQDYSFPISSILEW
Experiment [14] has as its target Fibroblast growth factor 2 (Homo sapiens) (UniProt P09038). The experiment in a line: basic fibroblast growth factor binding to printed compounds – biochemical, small-molecule microarray, 635/667 nm fluorescence, primary screen (AID 1133). The conditions noted are these: FGF2, fluorescence 635/667, higher = more signal.
Experiment [15] in a line: JC-1 mitochondrial potential readout, lung cancer cells – cell-based, A549, JC-1 fluorescence, basal, 24 h, 100 nL, profiling panel (AID 1138).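 Note: A549 lung adenocarcinoma cells under basal conditions with no added stimulus; test concentration not given here.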 Particulars: higher = more signal.
Another experiment has as its system Lefty1. The experiment in a line: Lefty1 protein binding to printed compounds – biochemical, small-molecule microarray, 635/667 nm fluorescence, primary screen (AID 1139). The conditions noted are these: fluorescence 635/667, higher = more signal.
Experiment [16] concerns wheat germ agglutinin (Triticum aestivum), Alexa647-labelled. The experiment in a line: Alexa647-WGA lectin binding to printed small molecules – biochemical, small-molecule microarray, 635/667 nm fluorescence, artefact control for SMM control-protein annotation, profiling panel (AID 1140).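 Note: score merges 667 nm feature emission with signal to noise over triplicate slides.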 The conditions noted are these: WGA-A647 binding, 635 nm fluorescence, higher = more signal.

In experiment [17] the target is Luciferin 4-monooxygenase (Photinus pyralis) (UniProt P08659). Nature of the experiment: inhibition of purified Photinus pyralis luciferase – biochemical, luminescence, purified enzyme, 2006 set, primary screen (AID 1141).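 Note: cell-free assay with purified firefly luciferase at 100 ng per well in PBS; test concentration not given here.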 Particulars: purified firefly luciferase, SteadyGlo luminescence, 30 min; higher = more signal, called active from +8 up or from −8 down.
Sequence of Luciferin 4-monooxygenase (Photinus pyralis) (P08659 whole entry, looked up): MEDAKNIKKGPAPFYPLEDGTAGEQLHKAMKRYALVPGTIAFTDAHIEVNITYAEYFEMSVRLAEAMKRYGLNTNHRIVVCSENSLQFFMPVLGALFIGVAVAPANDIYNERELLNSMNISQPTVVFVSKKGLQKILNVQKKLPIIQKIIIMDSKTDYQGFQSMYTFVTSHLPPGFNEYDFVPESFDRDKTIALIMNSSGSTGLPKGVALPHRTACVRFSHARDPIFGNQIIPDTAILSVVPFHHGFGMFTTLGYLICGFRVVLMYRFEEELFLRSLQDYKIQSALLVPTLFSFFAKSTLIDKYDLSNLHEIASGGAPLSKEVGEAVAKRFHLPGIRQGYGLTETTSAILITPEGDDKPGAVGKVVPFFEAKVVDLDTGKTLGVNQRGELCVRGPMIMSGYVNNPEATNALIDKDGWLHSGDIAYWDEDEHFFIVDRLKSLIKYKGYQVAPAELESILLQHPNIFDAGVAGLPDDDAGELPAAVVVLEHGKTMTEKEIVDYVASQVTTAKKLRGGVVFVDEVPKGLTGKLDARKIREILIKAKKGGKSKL

The structures appear in SMILES notation. Calls of active or inactive are those of the source.

Sequence of Fibroblast growth factor 2 (Homo sapiens) (P09038 whole entry, looked up): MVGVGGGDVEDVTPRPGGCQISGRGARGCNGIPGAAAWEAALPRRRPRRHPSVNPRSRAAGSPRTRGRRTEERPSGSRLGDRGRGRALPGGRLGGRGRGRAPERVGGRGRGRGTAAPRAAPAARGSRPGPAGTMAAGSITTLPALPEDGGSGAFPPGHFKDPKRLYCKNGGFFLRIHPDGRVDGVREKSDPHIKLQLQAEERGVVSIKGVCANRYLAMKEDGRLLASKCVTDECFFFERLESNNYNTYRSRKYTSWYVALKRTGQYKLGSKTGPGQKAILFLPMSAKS
Sequence of Albumin (Bos taurus) (P02769 whole entry, looked up): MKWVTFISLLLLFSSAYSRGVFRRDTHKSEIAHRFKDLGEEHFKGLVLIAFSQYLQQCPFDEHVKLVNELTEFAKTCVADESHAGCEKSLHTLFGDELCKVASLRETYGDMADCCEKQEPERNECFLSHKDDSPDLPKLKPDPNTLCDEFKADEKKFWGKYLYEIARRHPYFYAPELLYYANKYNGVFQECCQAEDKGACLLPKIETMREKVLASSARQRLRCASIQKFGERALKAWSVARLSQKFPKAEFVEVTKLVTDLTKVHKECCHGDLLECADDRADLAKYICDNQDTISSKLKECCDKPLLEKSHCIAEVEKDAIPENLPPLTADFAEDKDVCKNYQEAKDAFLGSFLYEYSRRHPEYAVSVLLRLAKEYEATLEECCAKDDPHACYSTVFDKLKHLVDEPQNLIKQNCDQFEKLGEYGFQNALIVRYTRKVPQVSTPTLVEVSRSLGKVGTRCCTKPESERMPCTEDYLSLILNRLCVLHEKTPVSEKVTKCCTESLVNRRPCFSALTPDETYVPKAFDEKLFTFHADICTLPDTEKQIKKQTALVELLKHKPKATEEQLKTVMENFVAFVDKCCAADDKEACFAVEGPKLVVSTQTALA

Regarding `CCOC(=O)c1cn(C[C@H](Cc2ccccc2)NC(=O)N[C@H](CO)CCc2oc(C(C)=O)c(C(=O)OC)c2C(=O)OC)nn1`, the composite z-score in the experiment with Albumin (Bos taurus) is 0.576; in [2] it was 0.269; in experiment [3], -0.123; in experiment [4], 0.443; in [5], 1.57; in experiment [6] it was 0.131. Moreover, the composite z-score came out at 1.3 with Sam68 (KHDRBS1); 1.17 in experiment [7]; 0.883 in experiment [8]; 0.0033 in experiment [9]; 1.18 in experiment [10]; 0.123 in experiment [11]. Further, the composite z-score was determined as 0.812 in experiment [12]; 1.31 in experiment [13]; 1.66 in [14]; 1.59 in the experiment on Lefty1; 0.493 in experiment [16]. For the same molecule, the composite Z-score in [1] is 0.511 (inactive). Further, the results for the z-score in [15] and in experiment [17] were -0.391 and 0.783 (inactive), respectively.
`[N-]=[N+]=Nc1ccccc1[C@@H]1OC(c2ccc(OCCCO)cc2)=N[C@]1(Cc1ccccc1)C(=O)NCCN1CCOCC1`: the composite z-score is 0.981 with Albumin (Bos taurus); 0.156 in experiment [2]; -0.0482 in experiment [3]; 0.607 in [4]; 2.86 in [5]; 0.946 in experiment [6]. In addition, the composite z-score with Sam68 (KHDRBS1) is 0.96; in [7], -0.377; in experiment [8], 0.355; in experiment [9] it was 0.598; in experiment [10], 1.28; in experiment [11] it was 0.15. Moreover, the composite z-score was 0.993 in experiment [12]; 0.675 in [13]; -0.155 in experiment [14]; 0.278 with Lefty1; 0.399 in [16]. Further, the composite Z-score in [1] is 0.0561 (inactive). For the same molecule, the z-score in experiment [15] is -0.225; in experiment [17] it was -5.81 (inactive).
Turning to `Cc1ccc(N2C(=O)c3ccccc3[C@](C)(C(=O)NCCCN(C)C)[C@@H]2c2ccc(CO)cc2)nc1`, the composite z-score with Albumin (Bos taurus) was 0.656; in [2], -0.0984; in experiment [3], -0.13; in experiment [4], 0.281; in experiment [5] it was 0.93; in experiment [6], -0.728. Also, the composite z-score was 0.276 with Sam68 (KHDRBS1); -1.19 in [7]; 0.0368 in experiment [8]; -0.479 in [9]; -0.254 in [10]; 0.304 in [11]. For the same molecule, the composite z-score in experiment [12] is -0.18; in [13] it was 0.351; in experiment [14], -1.21; with Lefty1 it was -0.28; in experiment [16], -0.0926. For the same molecule, the composite Z-score in experiment [1] was -0.392 (inactive). The z-score in experiment [15] was 0.361; in experiment [17] it was -0.156 (inactive).
For `COCCCNC(=O)[C@@]1(CCC(=O)OC(C)(C)C)COC(c2ccc(OCCCO)cc2)=N1`, the composite z-score was 0.483 with Albumin (Bos taurus); 0.133 in [2]; -0.0485 in experiment [3]; 0.619 in experiment [4]; 3 in experiment [5]; 0.504 in [6]. In addition, the composite z-score with Sam68 (KHDRBS1) is 1.28; in experiment [7], -0.42; in experiment [8], 0.286; in experiment [9], 0.839; in [10], 1.27; in experiment [11], 0.403. The composite z-score is 1.04 in experiment [12]; 0.636 in experiment [13]; 0.502 in experiment [14]; -0.322 with Lefty1; 0.386 in [16]. In experiment [1], the composite Z-score was 0.507 (inactive). The z-score in [15] was -0.274; in experiment [17] it was 0.75 (inactive).
In the case of `C[C@@H]1NC(=O)C([C@@H](C)OCc2ccccc2)NC(=O)[C@@]23C(=O)N[C@@H](Cc4ccccc4)C2[C@H](C)[C@@]2(C)O[C@H]2C3/C=C/C/C=C\CNC1=O` (stereo not given in full), the composite z-score in the experiment with Albumin (Bos taurus) is -1.17; in [2] it was -0.222; in experiment [3], -0.125; in experiment [4], 0.61; in experiment [5], -0.13; in experiment [6], 0.0711. The composite z-score in the experiment with Sam68 (KHDRBS1) is -0.503; in [7], 0.209; in experiment [8] it was -0.928; in [9], -0.839; in experiment [10] it was -1.36; in experiment [11], -0.526. Further, the composite z-score was -0.397 in experiment [12]; 0.0746 in [13]; 0.0742 in experiment [14]; 0.0892 in the experiment on Lefty1; -0.117 in experiment [16]. For the same molecule, the composite Z-score in [1] is 2.08 (inactive). The values for the z-score in experiment [15] and in experiment [17] were -0.0956 and 0.0545 (inactive), respectively.
Consider `C=C(CCCC)C(=O)CC[C@@H](OC(=O)c1ccccc1-c1ccccc1C(=O)O)c1ccccc1OCCO`, for which the composite z-score was 0.269 with Albumin (Bos taurus); -0.207 in experiment [2]; -0.14 in experiment [3]; 0.626 in experiment [4]; -0.467 in experiment [5]; 0.712 in [6]. Moreover, the composite z-score was 0.523 in the experiment on Sam68 (KHDRBS1); 0.492 in experiment [7]; 1.05 in experiment [8]; 0.397 in [9]; 0.421 in experiment [10]; -0.104 in experiment [11]. In addition, the composite z-score in experiment [12] is 0.017; in experiment [13] it was 1.02; in experiment [14], 0.906; in the experiment with Lefty1, 1.2; in [16], -0.191. Moreover, in [1], the composite Z-score is -0.136 (inactive). The z-score in [15] is 0.916; in [17], -1.31 (inactive).

The values above are taken from PubChem BioAssay.
